# ROS inducer – cancer cell ROS induction. U2OS ROS induction, H2DCF-DA fluorescence. 46,000 tested, 2% active. AID 624156. ROS induction (% of piperlongumine), % at 10 µM; in the data active = ROS induction above about 79%, passing the limit was not always enough; inconclusive = no clear call, values can overlap the other calls;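 note: 0% = DMSO vehicle median and 100% = reference compound median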
# YB-1 expr inh – YB-1 expression inhibition; delta delta Cp (YB-1 minus CDIP) (test concentration not listed); 30,000 tested, 0.37% active; U2OS, qRT-PCR YB-1 vs CDIP delta delta Cp, 16 h; stronger effect = higher value; zero = DMSO, each unit about twofold; AID 434959;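 active = delta delta Cp rounded down to an integer at or above 3, about 3 SD of DMSO wells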;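 note: higher means less YB-1 transcript or more CDIP transcript relative to DMSO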
# The depositor's hits bear a star; ? = inconclusive; · = no result shown. Shown are actives, neighbours in structure and some others; about 2.1% of the full set was active somewhere.
SMILES,ROS inducer,YB-1 expr inh
C[C@H]1CN([C@@H](C)CO)C(=O)Cc2cc(NC(=O)Cc3ccccc3)ccc2O[C@H]1CN(C)Cc1ccc(Oc2ccccc2)cc1,64,-0.034
O=C1N(Cc2ccccc2)Cc2ccccc2[C@H]2OC(c3ccc(OCCCO)cc3)=N[C@@]12CCS(=O)(=O)c1ccccc1,243*,0.13
CCCCN(CC)S(=O)(=O)c1ccc2[nH]c(=O)cc(C(=O)NCCc3ccc(Cl)cc3)c2c1,-3,·
COc1ccc(C#Cc2cnc3c(c2)C(=O)N([C@H](C)CO)C[C@H](C)[C@H](CN(C)C(=O)Nc2c(C)noc2C)O3)cc1OC,24,0.091
C[C@H](CO)N1C[C@H](C)[C@H](CN(C)C(=O)Nc2ccc3c(c2)OCO3)Oc2c(NC(=O)Nc3ccc(C(F)(F)F)cc3)cccc2C1=O,23,-0.59
COc1ccccc1Nc1nc(N)nc(CSCCO)n1,123*,·
C[C@@H]1CN([C@H](C)CO)C(=O)c2cccc(N(C)C)c2O[C@H]1CN(C)Cc1ccc2c(c1)OCO2,-4,0.24
O=C(NC(=O)c1ccc(F)c(Cl)c1)Nc1nnc(C(F)(F)F)s1,-6,·
Cc1ccc(/C(N)=N/O)cc1,-16,·
O=c1c(-c2ccc(O)cc2)coc2cc(OC3OC(CO)C(O)C(O)C3O)cc(O)c12 (stereo not given),-12,-0.35
CSC(=Nc1ccc(Cl)cc1)NC#N,13,·
COc1ccc(NC(=O)CC2C(=O)NCCN2C(=O)c2ccc(C(C)(C)C)cc2)cc1 (stereo not given),-5,·
COc1ccc(C#Cc2cnc3c(c2)C(=O)N([C@H](C)CO)C[C@H](C)[C@H](CN(C)C(=O)NC2CCCCC2)O3)cc1OC,135*,-0.63
COCCOC(=O)N1C(=O)[C@@]2(c3ccccc31)[C@H](C(=O)N1CCc3cc(OC)c(OC)cc3C1)[C@H]1C(=O)O[C@H](c3ccccc3)[C@H](c3ccccc3)N1[C@@H]2c1ccc(O)cc1,185*,-0.089
COc1ccc(C#Cc2cnc3c(c2)C(=O)N([C@H](C)CO)C[C@H](C)[C@H](CN(C)C(=O)Nc2ccc4c(c2)OCO4)O3)cc1OC,118*,0.05
CC(C)CC1NC(=O)C(CC(C)C)N(O[C@@H]2O[C@H](COC(=O)CCC(=O)O)[C@@H](O)[C@H](O)[C@H]2O)C1=O (stereo not given in full),-8,4.9*
Cc1sc2ncnc(N3CCN(C)CC3)c2c1-c1ccccc1,32,·
COc1cc(O)c2c(=O)c(OC)c(-c3ccc(OC)c(OC)c3)oc2c1,59,0.18
COc1cccc(C(=O)N2CCCCC2C)c1 (stereo not given),-18,·
C=CC[C@@]12N=C(c3ccc(OCCCO)cc3)O[C@@H]1c1ccccc1CN(CCS(=O)(=O)c1ccccc1)C2=O,60,-0.31
C[C@@H]1CN([C@@H](C)CO)C(=O)CCCn2nncc2CO[C@H]1CN(C)S(=O)(=O)c1ccc(Oc2ccccc2)nc1,138*,-0.33
C[C@H]1CN([C@@H](C)CO)C(=O)Cc2cc(NS(=O)(=O)c3cccs3)ccc2O[C@H]1CN(C)Cc1ccc(-c2ccccc2)cc1,46,-0.23
Cc1ccccc1COc1ccc2oc(-c3ccccc3)c(C(=O)O)c2c1,9,·
CCSc1nc2sc3c(c2c(=O)n1-c1ccc(OC)cc1)CC(C(C)C)OC3 (stereo not given),11,·
C[C@@H]1CN([C@H](C)CO)C(=O)c2cccc(NC(=O)Nc3ccc(F)cc3)c2O[C@H]1CN(C)Cc1ccc2c(c1)OCO2,87*,-0.53
SMILES,ROS inducer,YB-1 expr inh
Cc1ccc(OC(=O)COc2ccc3ccccc3c2)cc1,-6,·
CN(C1CCCCC1)S(=O)(=O)c1ccc(N)cc1,-13,-0.65
Cc1ccc(C(=O)Nc2cccc(-c3nc4ccccc4o3)c2)cc1,8,·
COc1ccc2c(c1OC)C(=O)N1c3ccccc3N=C(c3ccc(Br)cc3)CC21 (stereo not given),57,9.6*
O=C(Cc1c(F)cccc1Cl)Nc1ccc2nc3n(c(=O)c2c1)CCCCC3,-4,·
C=C1C(=O)O[C@H]2[C@H]1[C@@H](OC(=O)C(C)(O)CCl)C(OC(C)=O)/C(C(=O)OC)=C\CC[C@@]1(C)O[C@H]21 (stereo not given in full),69,-0.17
CCOC(=O)c1nnn2c1nc(N(Cc1ccccc1)Cc1ccccc1)c1ccccc12,173*,0.37
CSC(=NC1CCCCC1)Nc1cc(-c2ccccc2)[nH]n1,-2,·
CN1C(=O)C2C=CC=CC2N=C1SCC(N)=O (stereo not given),-17,·
CCCOC(=O)COc1ccc2c(=O)c(-c3ccccc3OC)coc2c1,236*,·
CCOC(=O)c1c2c(n3ccccc13)C(=O)c1ccccc1C2=O,210*,·
COc1ccc(Cn2c(CCC(=O)NCCC3=CCCCC3)nc3ncccc3c2=O)cc1,3,·
O=C(c1ccccc1)N1Cc2ccccc2[C@H]2OC(c3ccc(OCCCO)cc3)=N[C@@]2(Cc2ccccc2)C1=O,36,-0.23
C=C1C(=O)O[C@@H]2[C@H]1[C@H](O)C[C@]1(C)[C@@H](O)CC=C(C)[C@@H]21,34,-0.00055
C[C@@H]1CCCCO[C@@H](CN(C)Cc2ccc(C(F)(F)F)cc2)[C@@H](C)CN([C@H](C)CO)C(=O)c2cc(NC(=O)c3ccncc3)ccc2O1,98*,0.21
COC(=O)CN1C(=S)N(c2ccccc2)C(=O)/C1=C/c1ccc(-c2ccc(Cl)cc2)o1,74,·
CCNc1nc(NC(C)(C)C)nc(N(C#N)CC(=O)OC)n1,-45,·
CN(C)/C=N/c1c(C#N)cnn1-c1ncnc2sc3c(c12)CCC3,-3,-0.24
O=C(O)C1=C[C@@H](c2ccccc2)C[C@@H](OCc2ccc(CO)cc2)O1,-9,-0.23
C=C1C(=O)O[C@H]2[C@H]1[C@@H](OC(=O)/C(C)=C\C)C(OC(C)=O)/C(C(=O)OC)=C\CC[C@@]1(C)O[C@H]21 (stereo not given in full),98*,2.2
CC(C)Oc1ccc2c(C(F)(F)F)cc(=O)oc2c1,5,·
C[C@H]1CN([C@@H](C)CO)C(=O)Cc2cc(NS(=O)(=O)c3cn(C)cn3)ccc2O[C@H]1CN(C)S(=O)(=O)c1cn(C)cn1,-5,-0.11
C[C@@H]1CCCCO[C@H](CN(C)CC2CCCCC2)[C@@H](C)CN([C@H](C)CO)C(=O)c2cc(NC(=O)c3ccncc3)ccc2O1,0,6.4*
C[C@@H]1CCCCO[C@@H](CN(C)C(=O)Nc2cccc3ccccc23)[C@@H](C)CN([C@H](C)CO)C(=O)c2cc(NC(=O)Cc3ccccc3)ccc2O1,177*,0.2
CC(C)(C)C(=O)OC[C@H]1O[C@@H](n2cnc3c(N)ncnc32)C[C@@H]1OC(=O)C(C)(C)C,-2,8.3*
Cc1cc(Br)ccc1NC(=O)CN(C)S(=O)(=O)c1ccc(Cl)cc1,135*,·
CCOC(=O)CC(Nc1nc(N2CCOCC2)nc(N2CCOCC2)n1)c1ccc(C)cc1 (stereo not given),1,·
COc1ccc(CCNC(=O)CC(c2ccccc2)c2cc(Br)ccc2O)cc1OC (stereo not given),8,·
COc1ccccc1Nc1nc(N)nc(CSc2ncccn2)n1,-5,·

# Screening results as filed in PubChem BioAssay.
